Compound activity (PubChem BioAssay)
Compounds with a hit are over-represented: about 9.3% of the library has one in this group of screens.
ELG1 genotoxic: inducers of genotoxicity in HEK293T ELG1-luciferase cells; HEK293T ELG1-luciferase reporter, luminescence, 16 h; Potency, µM (top dose mostly 46 µM), for the others: top-dose activity change, positive = activation, usual class: activators; 1.3% of 330,000 active; also: % of control where 0% means no effect; nearly all actives have a fitted effect of over 60% in size
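HEK293T cells expressing luciferase-tagged ELG1 were exposed to compound or DMSO vehicle for 16 hr at 37 °C and 5% CO2. Luciferase activity was then measured with ONE-Glo after 30 min at room temperature.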
Rab9 promoter act: Rab9 promoter activation. Huh7 Rab9 promoter-luciferase reporter, luminescence, 24 h. Potency, µM (series often up to 9.22 µM), for inactives: at the highest dose activation, negative = inhibition, usual class: activators. 2.8% of 320,000 active. AID 485297; also: % of control where 0% means no effect; nearly all actives have a fitted effect of over 60% in size
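Cell-based reporter: Huh7 stable for Rab9 promoter-driven luciferase, plated in reduced-serum medium with 10% FBS at 1500 cells/well, compound-treated 24 h at 37 °C, luminescence read after 10 min reagent.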
ELG1 repair inh: inhibitors of ELG1-dependent DNA repair in HEK293T cells. HEK293T ELG1-luciferase reporter, luminescence, 16 h; DNA damage induced by 5-fluorouridine. Potency, µM (highest dose often 46.1 µM), inactives show top-dose activity change, negative = inhibition, usual class: inhibitors. 2.3% of 330,000 active. AID 504467; also: % is scaled to controls: 0 for no effect and ±100 for the full control effect; nearly all actives have a fitted effect of over 55% in size
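Reporter activity after DNA damage by 5-fluorouridine is monitored. Compound-treated cells incubate 16 hr at 37 °C, then ONE-Glo is added for 30 min before luminescence reading.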
SMN2 splice up: SMN2 splice variant enhancement; HEK293 SMN2-luciferase splicing reporter, luminescence, 30-36 h; Potency, µM (doses to about 46.1 µM), for inactives: at the highest dose activity change, positive = activation, usual class: activators; 2.8% of 210,000 active; also: % of control where 0% means no effect; nearly all actives have a fitted effect of over 55% in size
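HEK293 cells carry an SMN2 minigene-luciferase reporter in which exon 7 inclusion puts luciferase in frame. Cells were seeded at 2000 cells/well, attached for 10-12 hours, then exposed to compounds for 30-36 hours at 37C before ONE-Glo luminescence.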
NPC1 prom act: activates the NPC1 promoter; Huh7 NPC1 promoter luciferase reporter, 24 h; Potency, µM (series often up to 9.22 µM), for the others: at the highest dose activation, hits mostly activators; 2.4% of 320,000 active; AID 485313; also: % of control where 0% means no effect; nearly all actives have a fitted effect of over 60% in size
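Huh7 cells stably carrying NPC1 promoter–luciferase, plated in Opti-MEM with 10% FBS for 2 h, were exposed to compound in DMSO for 24 h at 37 °C; luciferase reagent was added for 10 min and luminescence read.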
FLuc counter: firefly luciferase modulation, counter-screen for miR-21 project. P08659. purified FLuc, Km substrates, luminescence inhibition. Potency, µM (highest dose often 57.5 µM), for inactives: at the highest dose activity change, negative = inhibition, actives largely listed as inhibitors. 6.9% of 360,000 active. AID 588342;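 also: plate controls were vehicle for no effect and reference inhibitor for full effect; nearly all actives have a fitted effect of over 55% in size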
Target sequence (P08659 whole entry, looked up): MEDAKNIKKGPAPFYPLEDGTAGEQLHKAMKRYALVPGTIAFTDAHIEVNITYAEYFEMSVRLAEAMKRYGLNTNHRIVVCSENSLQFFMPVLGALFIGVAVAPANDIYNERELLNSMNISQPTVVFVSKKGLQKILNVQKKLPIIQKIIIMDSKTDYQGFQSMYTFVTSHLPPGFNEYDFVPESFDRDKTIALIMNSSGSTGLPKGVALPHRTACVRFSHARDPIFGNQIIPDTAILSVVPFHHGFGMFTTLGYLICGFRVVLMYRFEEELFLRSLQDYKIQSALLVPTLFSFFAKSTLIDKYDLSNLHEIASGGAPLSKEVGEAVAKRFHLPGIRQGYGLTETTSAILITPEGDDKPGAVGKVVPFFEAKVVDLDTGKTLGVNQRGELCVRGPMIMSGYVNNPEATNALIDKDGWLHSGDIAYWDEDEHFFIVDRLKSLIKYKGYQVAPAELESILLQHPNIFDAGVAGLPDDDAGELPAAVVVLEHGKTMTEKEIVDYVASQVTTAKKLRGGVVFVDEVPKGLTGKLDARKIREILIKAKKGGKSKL
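Biochemical qHTS of compounds, final roughly 60 µM downward over six points, against 10 nM purified firefly luciferase using Km concentrations of substrates (10 uM D-luciferin, 10 uM ATP) in Tris acetate pH 7.5 buffer; luminescence output.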
* marks the source's active call; other numbers are inactive results; ? = inconclusive; . = no result shown; [ ] = another dose, or the depositor's remark. Calls follow the shape of the dose curve; as a rule, active = well fitted curve in the direction sought with a large enough effect; inconclusive = small, poorly fitted or top-dose-only effect, or another doubt; inactive = no such curve, though single readings can be large; an effect the other way counts as inactive or inconclusive. Potency is read from the fitted curve at half-maximal effect.

SMILES | ELG1 genotoxic | Rab9 promoter act | ELG1 repair inh | SMN2 splice up | NPC1 prom act | FLuc counter
Cc1ccc(N2C(=O)c3n[nH]c(C)c3C2c2ccc(Cl)cc2)cc1 (configuration not stated) | . | . | . | ? | . | 9.53µM*
c1ccc(Nc2cccc(Nc3ccccc3)n2)cc1 | ? | ? | ? | -22.3% | 16.9% | 19µM*
NNC(=O)CN1CCCc2ccccc21 | ? | 3.0% | ? | 23.4% | -2.2% | 12µM*
C=CCC(Nc1ccc(OC)cc1)(C(=O)OCC)c1ccccc1 (configuration not stated) | . | . | . | 8.9% | . | .
CCOC(=O)Cn1cc2c(c1-c1ccc(Cl)cc1)c(=O)n(C)c(=O)n2C | . | . | . | 7.2% | . | 1.5%
Cc1cc(C)cc(N2C(=O)CSC23C(=O)N(Cc2c(F)cccc2Cl)c2ccccc23)c1 (configuration not stated) | . | . | . | . | . | -11.3%
Cc1ccc(C(=O)N(Cc2ccco2)c2ccccn2)cc1 | . | . | . | . | . | -3.0%
CCOC(=O)c1c(C)[nH]c(C(=O)COC(=O)C2CC2C)c1C (configuration not stated) | 2.59µM* | 3.16µM* | ? | ? | 3.55µM* | 3.38µM*
Cc1cc(C)n(CCc2nc(-c3ccc(-c4ccccc4)cc3)cs2)n1 | ? | 22.3% | ? | -49.0% | 24.4% | 6.75µM*
Cc1ccc(N2C(=O)CS(=O)(=O)CC2=O)cc1 | -0.6% | -7.9% | 1.3% | -3.1% | -0.8% | -2.9%
CN(C)S(=O)(=O)c1cccc(NC(=O)c2cc(-c3cccs3)nc3ccccc23)c1 | -6.7% | 1.1% | 7.31µM* | -13.8% | -3.9% | ?
Cc1cccc(-n2ncc3c(NCCCn4ccnc4)ncnc32)c1 | ? | ? | ? | 7.08µM* | 27.0% | ?
COc1cccc([C@@H]2Oc3ccc(OC)cc3C(=O)[C@H]2OC(=O)NC2CCCC2)c1 | . | . | . | 4.3% | . | .
O=[N+]([O-])c1ccc2nc(-c3ccc(OC(F)F)cc3)cn2c1 | ? | 1µM* | ? | . | 1µM* | ?
CCOC(=O)Cc1csc(NC(=O)c2ccc(C)o2)n1 | ? | 10.7% | 29.2% | -6.5% | 2.7% | -13.1%
Cc1ccc2nc(N3CCN(C(=O)C4COc5ccccc5O4)CC3)sc2c1 (configuration not stated) | . | . | . | . | . | 8.49µM*
O=C(NCc1ccc(F)cc1)C1CCCN1C(=O)Nc1cccc(F)c1 (configuration not stated) | 0.2% | 1.3% | 7.6% | . | -4.0% | 3.0%
O=C(COc1ccc(Cl)cc1)Nc1ccc(NC(=O)c2ccco2)cc1 | ? | 12.7% | ? | . | 16.1% | 1.0%
Cc1cc(-c2ccccc2)nc(N/N=C/c2ccccc2F)n1 | 3.0% | ? | ? | . | ? | 10.7µM*
Cc1ccc(-n2ncc3c(N4CCCCC4)ncnc32)cc1 | . | . | . | . | . | 0.0757µM*
Cc1ccccc1NC(=S)NNC(=O)c1ccoc1C | 4.5% | ? | ? | -1.5% | ? | -1.2%
S=c1[nH]nc(-c2cc(-c3ccccn3)nc3ccccc23)o1 | -0.3% | 0.2% | -4.5% | . | -1.8% | 3.8%
CCOc1ccc2nc(N(Cc3cccnc3)C(=O)c3ccco3)sc2c1 | . | . | . | . | . | 16.9µM*
CCn1cc(C(=O)NCc2ccco2)c(=O)c2cc(S(=O)(=O)N3CCCCCC3)ccc21 | -7.4% | -1.7% | 4.61µM* | -15.0% | -4.9% | -12.6%
CCN1CCN(C(C)C(=O)NC2CCCCC2)CC1 (configuration not stated) | 1.7% | -2.3% | 9.2% | . | -8.3% | 0.1%
SMILES | ELG1 genotoxic | Rab9 promoter act | ELG1 repair inh | SMN2 splice up | NPC1 prom act | FLuc counter
O=C(N/N=C/c1cc(Cl)ccc1O)c1ccc(Br)cc1 | 14.3% | -31.8% | ? | -98.8% | -16.1% | ?
COc1ccccc1C(=O)N(CCC1CCCN1C)c1nc2ccccc2s1 (configuration not stated) | ? | -3.6% | ? | -14.4% | -2.7% | 4.78µM*
Cn1c(=O)c2c(nc(NCCc3ccccc3)n2Cc2ccc(Cl)c(Cl)c2)n(C)c1=O | . | . | . | 0.1% | . | -8.3%
O=C(Nc1ccccc1)N1CCN(c2nc(-c3ccccc3)ns2)CC1 | -6.4% | -5.4% | 23.1µM* | . | 0.2% | -12.6%
Nc1ncnc2c1nc(Br)n2C1O[C@H]2COP(=O)(O)O[C@@H]2C1O (some centres not stated) | . | . | . | -23.9% | . | .
CN(C)c1ccc(C=C2C(=O)OC(C)(C)OC2=O)cc1 | -6.9% | -1.3% | -1.5% | -28.5% | -6.1% | 19µM*
O=C(Nc1nc(-c2ccccn2)cs1)C12CC3CC(CC(O)(C3)C1)C2 | ? | 3.16µM* | ? | 11.2µM* | 2.24µM* | 6.75µM*
COc1ccc(-c2cc(C(F)F)n3ncc(C(=O)Nc4cc(C)on4)c3n2)cc1 | -3.4% | -10.7% | ? | . | -2.8% | -11.0%
CCOC(=O)NNC(=O)CCn1c2c(c3ccccc31)CCCC2 | -10.1% | 0.4% | 18.3µM* | . | 8.1% | -8.8%
O=C(c1cccs1)N1CCn2c1nc1ccccc12 | ? | 3.98µM* | ? | 12.6µM* | 2.82µM* | ?
c1ccc2c(Nc3nc(N4CCOCC4)c4ccccc4n3)cccc2c1 | -2.6% | -4.3% | 23.1µM* | -60.4% | 0.0% | ?
O=C(Cc1ccc(Cl)cc1)Nc1ccc(-c2cc3ccccc3oc2=O)c(Cl)c1 | -2.5% | -19.2% | ? | -19.7% | -25.6% | -19.1%
COc1ccccc1N1CCN(C(=O)Cn2ncc3ccsc3c2=O)CC1 | . | . | . | 21.3% | . | 4.5%
COc1ccc(CN2CCC(N(CCc3ccccc3)Cc3ccccc3)CC2)c(OC)c1 | -12.7% | -11.6% | 20.6µM* | . | -6.4% | 0.8%
COc1cccc2nc3cc(C)c(C)cc3nc12 | 1.46µM* | 0.891µM* | ? | . | 0.891µM* | 0.757µM*
CC1=NN(c2ccccc2)C(=O)/C1=C/c1c(O)n(-c2ccc(F)c(Cl)c2)[nH]c1=O | 16.3% | ? | ? | -1.9%[1.84 µM] | 20.7% | 2.69µM*
Cc1csc2nc(COc3ccc(NC(=O)COc4ccccc4F)cc3)cc(=O)n12 | . | . | . | 6.9% | . | -3.1%
Cc1ccccc1C(=O)N1CCN(c2ccc(NC(=S)NC(=O)c3ccco3)cc2)CC1 | -15.8% | -16.1% | ? | . | -5.6% | -1.5%
